Source: PubChem BioAssay (NCI)
About 83,000 compounds went through this panel and 20% of them were active in at least one assay; those are over-represented in the sample as a whole.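 Assay: single dose, 48 h. Readout: percent growth (0 = no net growth; negative = cell death). Active: <10.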 Activity calls are given as the source filed them.

System: NCI-H226 lung
Assay: NCI-60 one-dose screen, 48 h (100 = growth as untreated, 0 = no growth, -100 = all killed)
Conditions: 10 µM unless noted

SMILES | growth
COC(=O)[C@]1(C)CC[C@]2(C)CC[C@]3(C)C(=CC(=O)[C@@H]4[C@@]5(C)CCC(=O)NC(C)(C)[C@@H]5CC[C@]43C)[C@@H]2C1 | -58.3% [100 µM] (active)
O=C(CSc1nc2ccc([N+](=O)[O-])cc2[nH]1)Nc1cccc(Cl)c1 | 12.9% (inactive)
CCn1cc(-c2ccnc(NCCNS(=O)(=O)c3cccc4ccccc34)c2)c(-c2cccc(O)c2)n1 | 94.2% (inactive)

System: NCI-H322M lung
Assay: as above
Conditions: 10 µM unless noted

SMILES | growth
CCOc1cc(/C=N\NC(=O)N/N=C/c2ccc(O)c(OCC)c2)ccc1O | 50.7% (inactive)
Cc1ccc(C2=C/C(=C/c3ccc(Br)cc3)C(=O)N2CCc2ccc(S(N)(=O)=O)cc2)cc1 | 90.6% (inactive)
Clc1ccc(N2CCN(CCCN3CCN(c4cccc(Cl)c4)CC3)CC2)cc1 | 78.3% (inactive)
CC(C)OC(=O)Nc1cc(F)ccc1F | 90.8% (inactive)
C[C@H]1[C@H](C)CC[C@]2(C(=O)N3CCN(C)CC3)CC[C@]3(C)C(=CC[C@@H]4[C@@]5(C)C/C(=C/c6ccco6)C(=O)C(C)(C)[C@@H]5CC[C@]43C)[C@H]12 | 51.6% [100 µM] (inactive)
CC(C)C1=NOC(=O)C1=Cc1cn(-c2ccccc2)nc1-c1ccc(Br)cc1 | 90.5% (inactive)
C=C(CN=[N+]=[N-])[C@@H]1CC[C@]2(C)[C@H](CC[C@@H]3[C@H]4[C@H]5OC(=O)[C@@]4(CCC5(C)C)CC[C@]32C)[C@@]1(C)CCC#N | 96.9% [100 µM] (inactive)
Nn1c(Nc2ccc(S(=O)(=O)Nc3ncccn3)cc2)nnc(/C=C/c2c(O)ccc3ccccc23)c1=O | 90% (inactive)
